Consider 32 compounds from ChEMBL document CHEMBL4513146, “CO-ADD screening of Karazin Kharkiv National University (Ukraine) compounds”.

For one assay, the system named is Staphylococcus aureus. The conditions noted are these: Concentration 32 ug.mL-1;; ASSAY_TEST Inhibition of Bacterial Growth; detection method Absorption (OD600); MEDIA CAMHB; plate type 384well; NBS; CORNING #3640; time 18 hr.
The test system of a further assay is Escherichia coli. The note with it: Concentration 32 ug.mL-1;; ASSAY_TEST Inhibition of Bacterial Growth; detection method Absorption (OD600); MEDIA CAMHB; plate type 384well; NBS; CORNING #3640; time 18 hr.

Molecules are shown by their SMILES. Entries with a potency or affinity are not part of this list.

Broadly, the Inhibition is the change of the read-out against control, counted positive when it falls. Turning to `COc1cccc(-n2ccn3c(SCC(=O)NCc4ccc(C)cc4)nnc3c2=O)c1`, the Inhibition with Staphylococcus aureus is reported as -1.77%; in the assay on Escherichia coli, 2.15%.

As for `CC1CCCN(c2nccn3c(=O)n(CC(=O)Nc4ccc(Br)cc4F)nc23)C1` (centres undefined), the Inhibition was 12.44% in the assay on Staphylococcus aureus and 0.2% in the assay with Escherichia coli.

On to `COc1ccccc1N1CCN(C(=O)CSc2nc3ccccc3n3c(C(C)C)nnc23)CC1`, for which the Inhibition with Staphylococcus aureus amounted to 1.01%; in the assay with Escherichia coli, 3.41%.

Turning to `O=C(Cn1nc2c(Oc3ccccc3)nccn2c1=O)Nc1ccc(Br)cc1F`, the values for the Inhibition with Staphylococcus aureus and in the assay with Escherichia coli were -5.68% and -11.64%, respectively.

As to `O=C(Cn1nc2ccc(Sc3ccccc3)nn2c1=O)N1CCN(c2ccc(F)cc2)CC1`, the results for the Inhibition with Staphylococcus aureus and with Escherichia coli were 9.78% and 1.58%, respectively.

Take `Cc1ccccc1NC(=O)Cn1nc2ccc(SC3CCCCC3)nn2c1=O`: the Inhibition with Staphylococcus aureus is recorded as 2.21%; in the assay on Escherichia coli, -7.39%.

With `O=C(CCc1nnc2c3cc(-c4ccccc4)nn3ccn12)N1CCN(C(=O)c2ccco2)CC1`, the values for the Inhibition with Staphylococcus aureus and with Escherichia coli were 7.4% and 0.93%, respectively.

As for `CC(C)c1nnc2c(=O)n(CC(=O)Nc3ccc(Cl)cc3)c3ccccc3n12`, the figures for the Inhibition with Staphylococcus aureus and with Escherichia coli were 11.52% and 1.04%, respectively.

With `COc1ccc(Cl)cc1NC(=O)Cn1nc2c3cc(-c4ccc(C)cc4)nn3ccn2c1=O`, the Inhibition in the assay on Staphylococcus aureus came out at 13.21%; with Escherichia coli it was 3.02%.

Consider `O=C(CCc1nnc2c3cc(-c4ccc(F)cc4)nn3ccn12)NCc1ccccc1Cl`, for which the Inhibition in the assay with Staphylococcus aureus was -0.61%; in the assay on Escherichia coli it was -10.24%.

For `Cc1ccccc1N1CCN(c2nccn3c(=O)n(CC(=O)NCc4ccc(Cl)cc4)nc23)CC1`, the Inhibition is given as 13.83% with Staphylococcus aureus and -3.79% with Escherichia coli.

Turning to `Cc1ccc(NC(=O)Cn2c(=O)c3nnc(C(C)C)n3c3ccccc32)cc1`, the Inhibition with Staphylococcus aureus was -2.26%; in the assay on Escherichia coli, 0.43%.

As to `CCOc1ccc(-n2ccn3c(SC(C)C(=O)Nc4ccc(OC)cc4)nnc3c2=O)cc1` (centres undefined), the Inhibition is recorded as 5.98% with Staphylococcus aureus and -5.92% with Escherichia coli.

As for `COc1ccc(CNC(=O)Cn2nc3c(Oc4cccc(C)c4C)nccn3c2=O)cc1`, the Inhibition in the assay on Staphylococcus aureus was -12.87%; in the assay with Escherichia coli it was 0.86%.

As to `Cc1ccc(NC(=O)Cn2nc3c(N4CCOCC4)nccn3c2=O)cc1F`, the Inhibition in the assay with Staphylococcus aureus is reported as 9.97%; in the assay with Escherichia coli, 2.81%.

As to `CCc1ccc(N(Cc2ccc(F)cc2)S(=O)(=O)c2cccn3c(CC)nnc23)cc1`, the Inhibition in the assay on Staphylococcus aureus is listed as 19.9%; with Escherichia coli, -4.69%.

For the compound `CCCCc1ccc(NC(=O)Cn2nc3c(N4CCN(c5ccccc5C)CC4)nccn3c2=O)cc1`, the Inhibition in the assay on Staphylococcus aureus was 0.53%; in the assay with Escherichia coli it was -13.2%.

Take `Cc1ccc(Sc2nccn3c(=O)n(CC(=O)Nc4ccc(Br)cc4)nc23)c(C)c1`: the figures for the Inhibition with Staphylococcus aureus and in the assay with Escherichia coli were -1.98% and -4.39%, respectively.

In the case of `COc1ccc(CCn2c(=O)c3sccc3n3c(=O)n(Cc4c(F)cccc4Cl)nc23)cc1OC`, the Inhibition in the assay with Staphylococcus aureus is on record as -2.47%; in the assay on Escherichia coli, -5.54%.

In the case of `Cc1nnc2ccc(S(=O)(=O)N(Cc3ccc(F)cc3)c3ccc(Cl)cc3)cn12`, the Inhibition with Staphylococcus aureus is 3.43%; in the assay on Escherichia coli, -7.02%.

Take `CCc1nnc2ccc(S(=O)(=O)N(Cc3cccc(OC)c3)c3ccc(F)cc3)cn12`: the Inhibition in the assay on Staphylococcus aureus is listed as -0.44%; in the assay on Escherichia coli, -12.34%.

For `COc1ccc(N2CCN(C(=O)Cn3nc4c(Oc5ccc(C)cc5)nccn4c3=O)CC2)cc1`, the Inhibition in the assay with Staphylococcus aureus is given as 4.51%; with Escherichia coli, -5.74%.

As to `CCc1nnc2ccc(S(=O)(=O)N(Cc3ccc(OC)c(F)c3)c3ccccc3)cn12`, the Inhibition with Staphylococcus aureus is reported as -14.1%; in the assay with Escherichia coli, -2.03%.

Regarding `CCCCc1ccc(NC(=O)Cn2nc3c(Sc4ccccc4CC)nccn3c2=O)cc1`, the Inhibition is listed as -7.41% in the assay on Staphylococcus aureus and -10.67% in the assay with Escherichia coli.

On to `CCc1ccc(N(Cc2ccc(Cl)cc2)S(=O)(=O)c2cccn3c(C)nnc23)cc1`, for which the Inhibition is on record as 0.63% in the assay with Staphylococcus aureus and -8.46% with Escherichia coli.

In the case of `CN(Cc1ccccc1)C(=O)CSc1nnc2c3cc(-c4ccccc4)nn3ccn12`, the figures for the Inhibition with Staphylococcus aureus and with Escherichia coli were 11.08% and -11.2%, respectively.

Turning to `CCOc1ccc(NC(=O)Cn2nc3c4cc(-c5ccc(C)cc5)nn4ccn3c2=O)cc1`, the Inhibition in the assay with Staphylococcus aureus was 9.82%; in the assay on Escherichia coli, 2.19%.

`COc1cc(Cl)c(C)cc1NC(=O)Cn1nc2ccc(SC(C)(C)C)nn2c1=O`: the Inhibition in the assay with Staphylococcus aureus is 0.92%; in the assay with Escherichia coli, 3.96%.

Turning to `CC(C)c1nnc2c(SCC(=O)Nc3cccc(Cl)c3)nc3ccccc3n12`, the Inhibition was found to be 8.54% in the assay with Staphylococcus aureus and 0% in the assay with Escherichia coli.

Turning to `Cc1cc(C)c(NC(=O)Cn2nc3c(Sc4ccccc4)nccn3c2=O)c(C)c1`, the Inhibition is reported as 5.4% with Staphylococcus aureus and -7.73% in the assay on Escherichia coli.

In the case of `Cc1nnc2ccc(S(=O)(=O)N(Cc3cccc(F)c3)c3ccc(F)c(F)c3)cn12`, the results for the Inhibition in the assay on Staphylococcus aureus and in the assay with Escherichia coli were 0.15% and -12.6%, respectively.

As to `O=C(Cn1nc2c3cc(-c4ccccc4)nn3ccn2c1=O)N1CCN(c2ccccc2F)CC1`, the figures for the Inhibition in the assay with Staphylococcus aureus and in the assay on Escherichia coli were 4.61% and -0.58%, respectively.
